Tgondii IFNg – blocks Toxoplasma gondii growth in the presence of IFN-gamma; Toxoplasma gondii growth in IFN-gamma-treated host cells; stronger effect = lower value; activity change, negative = inhibition, % (concentration not given with the values); actives 3.8% (n = 69,000); AID 1259416; in the data active means activity change below about -70%, passing the limit was not always enough;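 further: host cells are HeLa cells infected with Toxoplasma gondii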
Of the large screens only hits and unclear results are named; the others gave an inactive call; ! = repeats disagree. The full list was thinned out, with hits kept by preference.

CC(C)CN1C(=O)N(C)C2(CCN(CC(C)Cc3ccc4c(c3)OCO4)CC2)C1=O (configuration not stated)	none
CN1CCC(n2cc(-c3ccnc(N)c3)c(-c3cccc(F)c3)n2)CC1	Tgondii IFNg -97
CCOCc1nn(C)c2c1CN(C(=O)c1ccc[nH]1)CC2	none
CCn1c(C2CCCNC2)nn(CCOc2ccc(C)cc2C)c1=O (configuration not stated)	none
Nc1ncnc2c1ncn2[C@H]1CC[C@@H](CO)O1	none
CCOc1cccc(C2c3[nH]c4ccccc4c3CCN2C(=O)c2cccnc2)c1 (configuration not stated)	none
c1coc(CN2C[C@H]3[C@H](N4CCOCC4)c4ccccc4[C@@H]3C2)c1	none
O=C(Nc1cccc(N2CCC(NCCc3ccccc3C(F)(F)F)CC2)c1)c1ccncc1	none
COc1ccccc1-c1nc(Cn2nnc(-c3nc(-c4ccccc4C)no3)c2C)c(C)o1	none
N#Cc1cccc(-c2ccc(C3[C@@H]4CN(C(=O)Cc5ccncc5)C[C@H]3N4)cc2)c1 (some centres not stated)	none
Cc1nc(C2CCCN2C(=O)Cc2csc(-c3ccccn3)n2)nc2c1CCC(=O)N2C (configuration not stated)	none
O=C(CC1(c2cccc(F)c2)CC(=O)N(C2CCCC2)C1=O)N1CCN(c2ccccc2F)CC1 (configuration not stated)	none
Oc1c(I)cc(I)c2cccnc12	Tgondii IFNg -76!
CC(=O)N[C@@H](Cc1ccccc1)C(=O)N1C[C@@H]2[C@H](C1)c1ccccc1[C@H]2NC(C)=O	none
Cc1nc(-c2cccc(F)c2)sc1CCNC(=O)C(=O)Nc1ccccc1Cl	none
O=C(CS(=O)(=O)c1ccccc1)c1ccc(Cl)cc1	none
O=C(O)C1CC(=O)N(CCCn2cncn2)C1 (configuration not stated)	none
O=S(=O)(NCCc1csc(-c2ccc(Cl)cc2)n1)c1ccc(F)cc1F	none
Cc1nc(-c2ccc(F)cc2)sc1CCNC(=O)c1cccc(F)c1	none
Cc1ccc(C(=O)Nc2ccc(CN3CCN(C)CC3)c(C(F)(F)F)c2)cc1C#Cc1cnc2[nH]ncc2c1	Tgondii IFNg -80
CC(C)NC(=O)[C@]12CCO[C@@H]1CCN(c1ncc(F)cn1)C2	none
COc1ccccc1N1CCN(C(=S)c2ccccc2OC(F)(F)F)CC1	none
Nc1nccc(N2CC[C@@H](N3CCCCCC3)[C@H](O)C2)n1	none
CN(Cc1ccco1)Cc1cn(-c2ccccc2)nc1-c1ccc2c(c1)OCO2	none
O=C1CCCN1C[C@@H]1CCC[C@]2(CCN(Cc3ccccc3F)C2)O1	none
O=C(NCc1cccc(O)c1)Nc1nc(-c2ccncc2)cs1	Tgondii IFNg -73.7
Cc1cccc(CN(Cc2ccccc2)C(=O)CCc2ccncc2)n1	none
Cn1cc(CN2CCc3ncnc(-c4cccc(F)c4)c3CC2)cn1	none
Clc1ccc(C2=NC(c3ccc4c(c3)OCO4)NN2)cc1 (configuration not stated)	none
CCOc1ccc(Cc2nccc3cc(OCC)c(OCC)cc23)cc1OCC	Tgondii IFNg -83
Cc1ccc2c(c1)C1(CC2)CCN(c2nncs2)CC1	none
COC(=O)c1scc(N)c1C(=O)OC	none
O=C(CN1C(=O)CCc2cc(S(=O)(=O)N3CCCC3)ccc21)Nc1ccc(Cl)cc1	none
NC(=O)C1Cn2ccnc2C2(CCN(C(=O)c3ccncc3)CC2)O1 (configuration not stated)	none
CC(=O)N1CCc2c(nc(C)nc2NCc2ccc3sccc3c2)C1	none
Cc1cc(C)n(-c2ccc(CCC(=O)Nc3nc(-c4ccccn4)cs3)cc2)n1	Tgondii IFNg -97.9
Cc1ccc(S(=O)(=O)NCCc2csc(-c3ccc(Cl)cc3)n2)cc1	none
Cn1cc(C(CNC(=O)Nc2ccccc2Cl)c2cccnc2)c2ccccc21 (configuration not stated)	none
COCCN1C(=O)CCc2cc(NS(=O)(=O)c3ccc(F)cc3)ccc21	none
Fc1ccc(-c2nc3n(c2-c2ccncc2)CCS3)cc1	Tgondii IFNg -78
O=C(C[C@]12COC[C@H]1CN(Cc1cccc(F)c1)C2)N1CCOCC1	none
CN(C)CCn1c2c(ccc1=O)CC(NCc1cnn(C)c1)CC2 (configuration not stated)	none
CCOC(=O)c1cnc(-c2cccs2)nc1Sc1ccc(Cl)cc1	none
COCCNC(=O)c1cc(N2CCC3(CCCN(C)C3=O)C2)ccn1 (configuration not stated)	none
Cc1nc2c(Cl)cc(Cl)cc2c2nc(N)nn12	Tgondii IFNg -92
Cc1nc(-c2ccccn2)nc(SCC(=O)N2CCOCC2)c1Cl	none
CC(=O)N1[C@@H]2c3ccc(-c4cncnc4)c(=O)n3C[C@@H]2[C@@H](CO)[C@@H]1C(=O)NCc1ccccc1Cl	none
CNC(=O)CN1CCC(Oc2cc3c(Nc4cccc(Cl)c4F)ncnc3cc2OC)CC1	none
Cc1cccc(-c2nnc(-c3nc(NC4CCS(=O)(=O)C4)c4ccccc4n3)o2)c1 (configuration not stated)	Tgondii IFNg -96.3
Cc1ccc(CN(C)C(=O)c2cc(-c3cnn(C)c3C)n[nH]2)o1	none
CSc1ccc(NC(=O)N2CCC(c3nc(C(=O)N4CCCC4)c(C)o3)CC2)cc1	Tgondii IFNg -84
CC(=O)N1[C@H](CO)[C@@H](c2ccccc2)C12CN(Cc1ccc(Cl)cc1)C2	none
Cc1noc(C)c1C(=O)NCc1ccc2c(c1)OCO2	none
COC(=O)c1cccc(COC(=O)CNC(=O)c2cccs2)c1	none
COCc1noc(CCn2cnc3sc4c(c3c2=O)CCNC4)n1	none
Fc1cnc(N2CC[C@@H]3CN(Cc4ccncc4)CCO[C@H]3C2)nc1	none
O=C(c1ccc(F)cc1)N1CCN2C[C@H](OCC3CC3)C[C@@H]2C1	none
CN1CC2(CCCN(CCS(=O)(=O)c3ccccc3)CC2)OC1=O (configuration not stated)	none
Cc1cc(C)n(C(C)c2n[nH]c(CC(C)C)n2)n1 (configuration not stated)	none
CC(=O)N1CCC(C(=O)NCc2ccccc2)(N(C(=O)c2ccc(C)cc2)c2ccc(C(C)C)cc2)CC1	Tgondii IFNg -98
CCn1cc(-c2cccnc2OC)cn1	none
COc1cccc2cc(-c3ccccc3)c(=O)oc12	none
CCc1ccccc1NC(=O)c1c(O)c2cccnc2n(-c2cccc(OC)c2)c1=O	none
CCCNC(=O)c1cc(-c2cnc(NCc3ccccc3)nc2)cn1C	Tgondii IFNg -82
COc1cc2nc(-c3ccccc3)nc(N3CCCC3)c2cc1OC	none
Cc1ccc(-c2ccc(-c3ccn[nH]3)cc2)c(N)n1	Tgondii IFNg -81
O=C(CC1NC(=O)N(C2CCCCC2)C1=O)Nc1cccc(CCc2ccncc2)c1 (configuration not stated)	none
COc1cccc(-c2nc3c(s2)N(C(C)C)C(C(=O)NCCN(C)C)C3)c1 (configuration not stated)	none
O=C(c1cccc(F)c1)N1CCC2(CC1)CC(Oc1cccnc1)C2	none
CCN1C(=O)C2(CCN(Cc3cccnc3)CC2)CC12CCN(C(=O)CC(C)C)CC2	none
COc1cccc(-c2nc(Cn3nnc(C(=O)Nc4cc(C)cc(C)c4)c3C)c(C)o2)c1OC	Tgondii IFNg -105
CC[C@H](C(=O)N1CCCC[C@H]1C(=O)O[C@H](CCc1ccc(OC)c(OC)c1)c1cccc(OCC(=O)NCCNC(=O)COc2cccc([C@@H](CCc3ccc(OC)c(OC)c3)OC(=O)[C@@H]3CCCCN3C(=O)[C@@H](CC)c3cc(OC)c(OC)c(OC)c3)c2)c1)c1cc(OC)c(OC)c(OC)c1	Tgondii IFNg -72
Cc1cc(-c2nnc(CCC(=O)NC3c4ccccc4-c4ccccc43)o2)c(C)o1	none
CCCc1cnc(N2CCCNCC2)nc1	none
Cc1csc(-c2sc3ccccc3c2O)n1	none

Screening results deposited in PubChem by Broad Institute.
